Sampled rows, rich in hits. Any-hit rate of the full collection: about 19%.
IL1B secr inh: qHTS for Inhibitors of Inflammasome Signaling: IL-1-beta AlphaLISA Primary Screen; THP-1 LPS/ATP IL-1B secretion, AlphaLISA, 16 h; hits give low values; 4.7% of 360,000 active; activity change, % at 57.5 µM; AID 743279, 2014; in the data active means activity change below about -50%; inconclusive means mostly about -30% to -49%
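THP-1 cells pretreated 1 hr with compounds (up to 57.5 uM final), then stimulated with LPS (250 ng/mL final) plus ATP (1.25 mM final); secreted IL-1B measured by AlphaLISA after 16 hr, decreased signal indicating inhibition.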
HepG2 tox: qHTS for Inhibitors of TGF-b: Cytotox Counterscreen. Potency, µM (series often up to 46.1 µM), usual class: cytotoxic. 0.76% of 410,000 active. HepG2 CAGA-GFP viability, ATP luminescence, 18 h
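HepG2 CAGA-GFP cells (1000/well, DMEM with 1% FBS) received compound, then TGF-beta at 500 pg/mL final, and were incubated 18 hours at 37 degrees C. Viability was read by CellTiter-Glo luminescence. Media-only wells were set as complete cell-killing and DMSO as no toxicity.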
DT40 TDP1 CPT: qHTS for Inhibitors of human tyrosyl-DNA phosphodiesterase 1 (TDP1): qHTS in cells in presence of CPT. chicken DT40 Tdp1-/-;hTDP1 cells + 20 nM CPT, ATP luminescence, 48 h. Potency, µM (titrated, usually from 46.2 µM), hits mostly inhibitors. 12% of 420,000 active. AID 686979, 2013; further: nearly all actives have a fitted effect of over 55% in size
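Chicken DT40 Tdp1-/- cells complemented with human TDP1, 400 cells/well, exposed to compounds plus 20 nM camptothecin for at least 48 h at 37 C; viability read as ATP content by CellTiter-Glo luminescence.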
TDP1 cell noCPT: qHTS for Inhibitors of human tyrosyl-DNA phosphodiesterase 1 (TDP1): qHTS in cells in absence of CPT; DT40 Tdp1-/- hTDP1 cells, no CPT, ATP luminescence, 48 h; Potency, µM (doses to about 46.2 µM), usual class: inhibitors; 15% of 420,000 active; further: nearly all actives have a fitted effect of over 55% in size
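DT40 Tdp1-/-;hTDP1 cells, no CPT (DMSO vehicle only), 400 cells/well; compounds pin-transferred; ≥48 hr, 37 °C; CellTiter-Glo 30 min RT dark, luminescence read.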
TDP1 inh: qHTS Assay for Inhibitors of Tyrosyl-DNA Phosphodiesterase (TDP1) | Tyrosyl-DNA phosphodiesterase 1 (Homo sapiens), Q9NUW8 | recombinant TDP1, AlphaScreen DNA substrate cleavage | Potency, µM (titrated, usually from 130 µM), hits mostly inhibitors | 0.28% of 350,000 active; further: nearly all actives have a fitted effect of over 40% in size
Target sequence (Q9NUW8 whole entry, looked up): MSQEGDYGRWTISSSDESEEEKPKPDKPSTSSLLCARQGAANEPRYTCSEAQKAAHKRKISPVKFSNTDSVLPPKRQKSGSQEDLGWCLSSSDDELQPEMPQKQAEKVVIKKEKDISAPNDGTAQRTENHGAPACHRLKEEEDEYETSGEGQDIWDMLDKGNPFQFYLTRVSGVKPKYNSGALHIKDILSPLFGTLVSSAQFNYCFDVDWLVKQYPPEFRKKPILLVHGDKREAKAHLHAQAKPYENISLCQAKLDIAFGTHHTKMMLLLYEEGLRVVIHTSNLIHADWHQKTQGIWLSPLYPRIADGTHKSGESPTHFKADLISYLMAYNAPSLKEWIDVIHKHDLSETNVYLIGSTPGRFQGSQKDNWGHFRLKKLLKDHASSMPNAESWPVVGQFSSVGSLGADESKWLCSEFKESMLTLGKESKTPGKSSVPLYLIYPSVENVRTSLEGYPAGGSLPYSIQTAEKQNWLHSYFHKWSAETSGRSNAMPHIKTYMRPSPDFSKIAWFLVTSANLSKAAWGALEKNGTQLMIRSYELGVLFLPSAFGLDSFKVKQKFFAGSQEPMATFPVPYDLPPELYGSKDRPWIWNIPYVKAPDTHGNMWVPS
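Steps: enzyme plus compound, 15 min RT; add biotin/phosphotyrosine-FITC oligonucleotide (15 nM final), react 5 min; add donor/acceptor beads (10 ug/ml final), 10 min; read AlphaScreen. Tdp1 at 1 nM final.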
TGFb inhibitor: qHTS for Inhibitors of TGF-b | HepG2 CAGA-GFP TGF-b/SMAD3 reporter, GFP fluorescence, 18 h; TGF-beta stimulated, 500 pg/mL final | Potency, µM (top dose mostly 46.1 µM), most hits filed as inhibitors | 1.2% of 410,000 active; further: nearly all actives have a fitted effect of over 65% in size
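Inhibition of TGF-beta-driven CAGA-GFP reporter expression in HEPG2 cells is measured by cellular GFP fluorescence after 18 h stimulation with 500 pg/mL recombinant TGF-beta in 1% FBS medium at 37 degrees C.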
A number is an active result; – = inactive; ? = inconclusive; · = not tested or not shown; [ ] = another dose, or the depositor's remark. Unless noted, the call rests on the fitted dose curve; in most records, active means well fitted curve in the direction sought with a large enough effect; inconclusive means small, poorly fitted or top-dose-only effect, or another doubt; inactive means no such curve, though single readings can be large; an effect the other way counts as inactive or inconclusive.

SMILES | IL1B secr inh | HepG2 tox | DT40 TDP1 CPT | TDP1 cell noCPT | TDP1 inh | TGFb inhibitor
CCOc1ccc(-n2c(-c3ccc(Br)cc3)c[n+]3c2CCCCC3)cc1 | -79 | – | 4.6µM | 0.37µM | – | –
CCCOc1ccc(CNC(=O)c2ccc3c(c2)N(Cc2ccccc2)CCS3)cc1 | · | – | ? | 18µM | – | ·
O=C(NC(=S)Nc1ccccc1O)c1ccc(-c2ccc(Cl)cc2)o1 | – | – | 23.1µM | 16.4µM | – | ?
COc1cccc(NC(=S)N2CCC(c3ccc(C)cc3)C2)c1 (stereo not given) | -78 | – | 12µM | 7.3µM | · | –
Cc1ccncc1C(=O)O | · | · | · | · | – | ·
Cc1cc(C)n(-c2ccc(C(=O)NCC3Cc4cc(-c5cnccn5)ccc4O3)cc2)n1 (stereo not given) | · | · | –[9.04 µM] | – | · | ·
COc1ccc(N(C(=O)c2cc3ccccc3oc2=O)C2C=CS(=O)(=O)C2)cc1 (stereo not given) | ? | – | – | – | – | –
O=C(CCC(=O)N1CCN(c2ccc(F)cc2)CC1)c1ccc(Cl)cc1 | – | – | ? | ? | – | –
Cc1ccc(NCCC(=O)c2cccs2)cc1C | – | – | 4.61µM | 5.8µM | – | –
O=C(/C=C/c1ccc(Cl)cc1Cl)n1cccn1 | -61.1 | – | ? | ? | – | –
CCc1ccc(NC(=O)CSC2=Nc3ccccc3C3=NC(CCC(=O)NCCc4ccccc4)C(=O)N23)cc1 (stereo not given) | · | – | 23µM | ? | – | ?
Cc1cc(C)n(C(C)CC(=O)NCc2ccc(Cl)cc2)n1 (stereo not given) | · | – | – | – | – | –
CCCCOc1ccc(CN2CCSCC2)cc1 | – | – | ? | – | · | –
Cc1ccc(NS(=O)(=O)c2ccccc2F)cc1S(=O)(=O)N1CCCCCC1 | – | – | – | – | – | –
COc1cc(S(=O)(=O)N2CCOCC2)ccc1NC(=O)c1cc2c(s1)CCC2 | ? | – | 16µM | 26µM | – | –
COc1cc(C(=O)N(C)CC2CCN(CCc3cccc(C(F)(F)F)c3)CC2)ccc1C | -86 | – | ? | ? | – | ?
COc1cn(CC(=O)Nc2ccc(C)cc2)c(CN2CCCCC2)cc1=O | · | – | – | – | – | –
Cc1cc2[nH]c(=O)c(=O)[nH]c2cc1S(=O)(=O)N(C)C1CCCCC1 | – | – | 21µM | 21µM | · | –
NC(=O)CSc1nc2cc(S(=O)(=O)N3CCOCC3)ccc2o1 | – | – | – | – | – | –
CCn1cc(S(=O)(=O)NC(C)c2cc(OC)ccc2OC)cn1 (stereo not given) | – | – | – | – | – | –
O=C(NC1CC1)C1CCN(C(=O)c2ccc(Cl)cc2Cl)CC1 | – | – | – | – | – | –
CC(=O)Nc1ccc(NC(=O)C(C)OC(=O)CN2C(=O)C3CCCCC3C2=O)cc1 (stereo not given) | – | – | – | – | – | –
C=CCn1cnc2c(c1=O)c1nc3ccccc3nc1n2/N=C/c1cc(OC)c(OC)c(OC)c1 | – | – | 4.1µM | 3.3µM | – | –
Cc1ccccc1-c1cncnc1N1CCNCC1 | · | · | – | – | – | ·
CC(C)CNC(=O)C1Nc2ccc(OC(F)(F)F)cc2C2C=CCC12 (stereo not given) | – | – | ? | 13µM | · | –
SMILES | IL1B secr inh | HepG2 tox | DT40 TDP1 CPT | TDP1 cell noCPT | TDP1 inh | TGFb inhibitor
CC[n+]1c(/C=C/C=C/N(C(C)=O)c2ccccc2)sc2ccccc21 | – | – | ? | 21µM | – | –
O=C(Nc1ccc(F)c(Cl)c1)N1CC=C(c2c[nH]c3ccccc23)CC1 | · | – | 23µM | 16µM | – | –
O=C(C[n+]1cccc(C(=O)Nc2ccccc2)c1)c1ccccc1 | – | · | ? | 18µM | · | ·
CC(C(=O)O)c1ccc(/C=C2\CCCCC2=O)cc1 (stereo not given) | · | · | – | – | · | ·
Cc1ccc(C(=O)Cn2c(=N)n(CCN3CCOCC3)c3ccccc32)cc1 | – | – | ? | ? | – | –
CCOc1ccc(-n2c(-c3ccc(OC)cc3)c[n+]3c2CCCCC3)cc1 | -70 | – | 0.21µM | 0.029µM | – | ?
O=C(Cn1ccc2cc(S(=O)(=O)N3CCCCCC3)ccc21)NCc1cccc(Cl)c1 | · | – | ? | 18µM | – | ?
CCOc1cc(/C=C2\CN(CC)C/C(=C\c3ccc(O)c(OCC)c3)C2=O)ccc1O | -103.8 | 8.91µM | 5.17µM | 4.11µM | · | 5.62µM
COc1cccc(CNc2nc3cc(-c4ccccc4C)sc3c(=O)n2C)c1OC | ? | – | 15µM | 23µM | · | ?
CCC(C)c1ccccc1N1CC(C(=O)N2CCN(S(=O)(=O)c3cccc([N+](=O)[O-])c3)CC2)CC1=O (stereo not given) | – | – | ? | ? | · | ?
O=C(CSCc1cc(=O)c2cc(F)ccc2[nH]1)Nc1ccccc1Cl | · | – | – | ? | – | –
O=C(CC(c1ccccc1)c1ccccc1)Nc1ccncc1 | – | – | ? | ? | · | ?
COc1ccc(/C=C2\SC(=S)N(CCCC(=O)N3CCCCC3CCO)C2=O)cc1 (stereo not given) | – | – | ? | ? | – | ?
CC(N)c1csc(NC(=O)Nc2cccc(C(F)(F)F)c2)n1 (stereo not given) | -102 | 20µM | ? | ? | · | ?
CCc1ccc(S(=O)(=O)Nc2ccc(-c3ccc4nnc(C)n4n3)cc2)s1 | – | – | ? | ? | – | –
Cc1ccc(S(=O)(=O)NCC(C)n2cncn2)cc1C (stereo not given) | – | – | – | – | – | –
CCOc1ccccc1C(=O)N(Cc1ccccc1)Cc1cc2cc3c(cc2[nH]c1=O)OCCO3 | – | – | 25.9µM | 23.1µM | · | –
Nc1nc2ccccc2n1C(=O)c1cccs1 | – | – | ? | ? | – | –
COc1cc(NC(=O)c2ccc(COc3ccccc3Br)o2)cc(OC)c1OC | – | – | ? | 23µM | – | –
NCCCC[C@H](NC(=O)[C@H](Cc1c[nH]c2ccccc12)NC(=O)[C@H](CC(=O)O)NC(=O)[C@H](Cc1cnc[nH]1)NC(=O)[C@H](CO)NC(=O)[C@H](Cc1c[nH]c2ccccc12)NC(=O)[C@H](Cc1cnc[nH]1)NC(=O)[C@@H]1CCC(=O)N1)C(=O)N1CCC[C@H]1C(=O)NCC(N)=O | · | · | · | · | – | ·
Cc1cc(CSc2ccc(Cl)cc2)ccc1N | ? | – | – | – | · | –
COc1cccc(-c2cc(C(=O)N3CCOCC3)no2)c1 | – | – | – | – | – | –
